The structures appear in SMILES notation. Results filed as inconclusive are left out. Calls of active or inactive are those of the source. The call rests on the fitted dose curve; in most records, active means well fitted inhibition curve with a large enough effect; inconclusive means small, poorly fitted or top-dose-only effect; inactive means no such curve, though single readings can be large or run the other way. Where a SMILES comes first, the peptide text is derived from it. Bridges are numbered along the chain shown (N, C = ends). [ ]: non-standard residue; d: D form. The star is where a group is joined. X1 = CCC(C)C(N)C1=NC(C(=O)*)CS1; dOrn = NCCC[C@@H](N)C(=O)O

These results are taken from PubChem BioAssay (NCATS).
On the % scale 0 is the no-effect control and ±100 the full control effect.

This assay relates to Zika virus NS2B-NS3 protease (linked construct). In words: Primary screen NINDS Rhodamine qHTS for Zika virus inhibitors (AID 1347160). Further: nearly all actives have a fitted effect of over 55% in size. The note with it: purified NS2B-NS3 protease, Rhodamine110 substrate fluorescence; series mostly up to 57.1 µM; activity change, negative = inhibition: at the top concentration. A digest of the protocol: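 Aprotinin served as in-plate control. Conditions: 25 nM linked NS2B-NS3, pH 8.0 Tris buffer, titrated compounds, 15 min preincubation and 15 min reaction with 1.5 microM Rhod110 substrate at room temperature.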
In general terms: qHTS replaces the single test concentration by a dilution series.
As to `CO[C@H]1C=C2C(CC[C@H](O[C@@H]3O[C@H](CO)[C@@H](O)[C@@H](O)[C@H]3O)C2(C)C)[C@]2(C)CC[C@]3(C)C([C@H](C)C(O)C(C=C(C)C)O[C@@H]4O[C@H](CO)[C@@H](O)[C@@H](O)[C@H]4O)CC[C@@]3(C)C12` (some centres undefined), the “activity change, negative = inhibition” value was 21.6% [at 15.1 µM] (inactive).

For `COc1cc(C2c3cc(O)c(OC)cc3CC(CO)C2CO)ccc1O` (centres undefined), the “activity change, negative = inhibition” value was -29.5% [at 33.1 µM] (inactive). The same measure, in the same setting: the same measure for `C[C@]12CCC[C@](C)(C(=O)O)C1CCC13C=C(CO)C(CCC12)C3` (some centres undefined): 29.7% [at 33.1 µM] (inactive); for `CC(/C=C/C1(O)C(C)CC(O)CC1(C)C)OC1OC(CO)C(O)C(O)C1O` (centres undefined): -17.8% [at 33.1 µM] (inactive); for `C/C=C1\[C@H](O[C@@H]2O[C@H](CO)[C@@H](O)[C@H](O)[C@H]2O)OC=C(C(=O)OC)[C@H]1CC(=O)OC`: 15.7% [at 33.1 µM] (inactive). On to `C=C1C[C@]23C[C@H]1CC[C@H]2[C@@]12C=C[C@H](O)[C@@](C)(C(=O)O1)[C@H]2[C@@H]3C(=O)O`, for which the “activity change, negative = inhibition” value is -1.66% [at 33.1 µM] (inactive).

Regarding `CC1(C)CC[C@]2(C(=O)O[C@@H]3O[C@H](CO)[C@@H](O)[C@H](O)[C@H]3O)CC[C@]3(C)C(=CCC4[C@@]5(C)C[C@@H](O)[C@H](O)C(CO)(CO)C5CC[C@]43C)C2[C@@H]1O` (some centres undefined), the “activity change, negative = inhibition” value is 3.36% [at 15.1 µM] (inactive). With `CC(C)(O)C1CCC2(C)C3C(O)C4C(C13)C42CO` (centres undefined), the “activity change, negative = inhibition” value was -3.5% (inactive). With `Cc1cc(C)c(S(=O)(=O)N(Cc2ccc(-c3cccc(S(C)(=O)=O)c3)cc2)Cc2ccc(C(F)(F)F)o2)c(C)c1`, the “activity change, negative = inhibition” value was 5.24% (inactive). For `OC[C@H]1O[C@@H](OCCc2ccc(O)cc2)[C@H](O)[C@@H](O)[C@@H]1O`, the “activity change, negative = inhibition” value is -2.51% (inactive). Turning to `C=CC(C)(C)C1(CC2NC(=O)C3CCCN3C2=O)C(=O)Nc2cc3c(cc21)C=CC(C)(C)O3` (centres undefined), the “activity change, negative = inhibition” value was 6.12% [at 33.1 µM] (inactive). On the same count and under the same terms, the same measure for `O=C(O)Cc1nn(Cc2nc3cc(C(F)(F)F)ccc3s2)c(=O)c2nccnc12`: 14.2% (inactive); for `C[C@@H]1C[C@H](O)/C=C/[C@H](O)[C@@H](O)CC(=O)O1`: 17.3% (inactive). For the compound `N[C@@H](CC(=O)N1CCn2c(nnc2C(F)(F)F)C1)Cc1[nH]nc2c(F)c(F)ccc12`, the “activity change, negative = inhibition” value is 36.9% (inactive). In the case of `CCC(C)(O)C(O)C(=O)OCc1ccc(O[C@@H]2O[C@H](CO)[C@@H](O)[C@H](O)[C@H]2O)c(OC)c1` (some centres undefined), the “activity change, negative = inhibition” value is 20.3% [at 33.1 µM] (inactive).

As to `CC(=O)N(O)CCCCCN1C(=O)CCC1=O`, the “activity change, negative = inhibition” value was 38.1% (inactive). In the case of `COc1cc(/C=C/C(=O)OC2[C@H](O)CC(O)(C(=O)O)C[C@H]2O)ccc1O` (some centres undefined), the “activity change, negative = inhibition” value is -22.4% [at 33.1 µM] (inactive). `OC[C@H]1O[C@@H](OC(CCCCc2ccc(O)cc2)CCc2ccc(O)cc2)[C@H](O[C@@H]2OC[C@](O)(CO)[C@H]2O)[C@@H](O)[C@@H]1O` (some centres undefined): the “activity change, negative = inhibition” value was 12.8% [at 15.1 µM] (inactive).

`COc1cc(/C=C/C(=O)OC2CC(OC(C)=O)C(OC(C)=O)C3C2CCC2C(=O)OC(c4ccoc4)CC23C)ccc1O[C@@H]1O[C@H](CO)[C@@H](O)[C@H](O)[C@H]1O` (some centres undefined): the “outcome” value is “inactive [at 15.1 µM]”.

On to `C=C(C)C1CC2(CO)C(=CC1=O)CCC(O)C2C` (centres undefined), for which the “activity change, negative = inhibition” value is 16% (inactive).

Turning to `Cc1c(CN(C)C(=O)/C=C/c2cnc3c(c2)CCC(=O)N3)oc2ccccc12`, the “activity change, negative = inhibition” value was 3.34% (inactive). Still for that read-out and setting: the same measure for `CCN(c1cc(C#CCN2CCOCC2)cc(C(=O)NCc2c(C)cc(C)[nH]c2=O)c1C)C1CCC(N(C)CCOC)CC1` (centres undefined): 4.39% [at 33.1 µM] (inactive); for `O=C(/C=C/c1ccccc1)OCC1=CC[C@@H]2C(C(=O)O)=CO[C@@H](O[C@@H]3O[C@H](CO)[C@@H](O)[C@H](O)[C@H]3O)[C@H]12`: 6.75% [at 33.1 µM] (inactive); for `Cc1nc2c(-c3cnc(N)nc3)nc(N3CCOCC3)nc2n1C(C)C`: 17.2% (inactive). Turning to `C=C1CC[C@@H]2[C@](C)(CC[C@H](O)[C@@]2(C)CCC=C(C)C)[C@@H]1Cc1c[nH]c2ccccc12`, the “activity change, negative = inhibition” value is 0.409% [at 33.1 µM] (inactive). On to `CC(=O)O[C@H]1[C@H](Oc2ccccc2COC(=O)C2(O)C=CCCC2=O)O[C@H](CO)[C@@H](O)[C@@H]1O` (some centres undefined), for which the “activity change, negative = inhibition” value is -8.43% [at 33.1 µM] (inactive). As to `O=C(C1CC1)N1CC[C@@H](Cc2n[nH]c(=O)n2-c2ccc(-c3ccc4occc4c3)cc2)C1`, the “activity change, negative = inhibition” value is 10.2% [at 15.1 µM] (inactive). As to `COC1CC(=O)C23C(=O)NC(CC(C)C)C2C(C)C(C)=CC3/C=C(\C)CCC1O` (centres undefined), the “activity change, negative = inhibition” value is 5.7% [at 33.1 µM] (inactive). On to `Nc1nonc1C(=Nc1ccc(F)c(Cl)c1)NO`, for which the result was inactive. As for `CC(=O)O[C@H](C[C@@H](C)[C@H]1C(=O)[C@H](O)[C@@]2(C)[C@@H]3CCC4C(C)(C)[C@@H](O[C@@H]5OC[C@H](O)[C@H](O)[C@H]5O)CC[C@@]45C[C@@]35CC[C@]12C)[C@@H]1OC1(C)C` (some centres undefined), the “activity change, negative = inhibition” value was -5.08% [at 15.1 µM] (inactive). With `COC(=O)C[C@@H]1C(C(=O)O)=CO[C@@H](O[C@@H]2O[C@H](CO)[C@@H](O)[C@H](O)[C@H]2O)/C1=C\COC(=O)/C=C\c1ccccc1`, the “outcome” value was “inactive [at 33.1 µM]”.

Take `O=c1ccn(C2OC(CO)C(O)C2O)c(=O)[nH]1` (centres undefined): the “activity change, negative = inhibition” value is 8.85% (inactive).

Regarding `CCC(C)C(N)C1=NC(C(=O)N[C@@H](CC(C)C)C(=O)N[C@H](CCC(=O)O)C(=O)N[C@H](C(=O)N[C@H]2CCCCNC(=O)[C@H](CC(N)=O)NC(=O)[C@@H](CC(=O)O)NC(=O)[C@H](Cc3cnc[nH]3)NC(=O)[C@@H](Cc3ccccc3)NC(=O)[C@H]([C@@H](C)CC)NC(=O)[C@@H](CCCN)NC2=O)[C@@H](C)CC)CS1` (some centres undefined) (X1-L[dE]IK[dOrn]I[dF]H[dD]N; lactam 4-C), the Potency entry is “inactive”.

Take `COC1=CC(=O)O[C@@H](CCc2ccccc2)[C@@H]1O`: the result was inactive.

For `CC(=O)OC[C@@]12[C@@H](OC(C)=O)C[C@@H](C)[C@](C)([C@@H]3C[C@H]4C=CO[C@H]4O3)[C@H]1CCC[C@]21CO1`, the “activity change, negative = inhibition” value was -0.48% [at 33.1 µM] (inactive). Same read-out and setting: the same measure for `O=C(NN1CCCCC1)c1nn(-c2ccc(Cl)cc2Cl)c(-c2ccc(C#Cc3ccc(C(F)(F)F)cc3)s2)c1CNS(=O)(=O)N1CCCC1`: 10.4% (inactive); for `COC1CC(=O)CCC(C)OC(=O)CC1O` (centres undefined): 29.1% (inactive); for `CC1(CO)CC[C@]2(C(=O)O[C@@H]3O[C@H](CO)[C@@H](O)[C@H](O)[C@H]3O)CC[C@]3(C)C(=CCC4[C@@]5(C)C[C@H](O)[C@H](O[C@@H]6OC[C@@H](O)[C@H](O)[C@H]6O)[C@@](C)(CO)C5CC[C@]43C)C2C1` (some centres undefined): -4.29% [at 15.1 µM] (inactive). As to `OC[C@H]1O[C@@H](n2cnc3c(NCc4ccc(O)cc4)ncnc32)[C@H](O)[C@@H]1O`, the “activity change, negative = inhibition” value was 1.64% (inactive).
